Source: PubChem BioAssay (Broad Institute)
Most compounds without a hit are left out; they make up all but 7.7% or so of the library.
NOMO-1 viab: STK33 inhibitor candidate reducing NOMO-1 cell viability; NOMO-1 AML viability, CellTiter-Glo luminescence, 72 h; AID 2330; hit rate 7.5% among 37,000; inhibition, % (no concentration beside the values); in the data active means inhibition above about 80%; inconclusive means no clear call, values can overlap the other calls
PD-1 reversal: reversal of PD-1 mediated T-cell inhibition; primary human CD4 T cells, PD-L1 beads, CellTiter-Glo 96 h; AID 2316; 29,000 tested, under 10 active; activation, % (no concentration beside the values); call rule not given here
Shh pathway inh: blocks Sonic Hedgehog signaling. hit rate 2.1% among 22,000. Shh-LIGHT2 Gli-luciferase reporter, 30 h. inhibition, % (concentration not given with the values);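 active means mean inhibition across valid replicates above about 65%, limit read from the data; inconclusive means mean under the limit, yet half or more replicates past it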;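 further: pathway switched on by Shh-conditioned medium diluted 1 in 25 in low serum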
Large screens that a line does not name were inactive.

C[C@@H]1CCCCO[C@H](CN(C)C)[C@@H](C)CN([C@H](C)CO)C(=O)c2cc(NC(=O)Nc3ccc(C(F)(F)F)cc3)ccc2O1	none
CCOc1ccc(C(=O)c2oc3ccccc3c2NC(=O)c2cc3ccccc3oc2=O)cc1	none (no result: Shh pathway inh)
C[C@@H]1CN([C@H](C)CO)C(=O)c2cccc(NC(=O)c3nc4ccccc4s3)c2O[C@H]1CN(C)Cc1ccc(C(=O)Nc2ccccc2N)cc1	NOMO-1 viab 120 (no result: Shh pathway inh)
COc1ccc(NC(=O)Nc2ccc3c(c2)CC(=O)N([C@H](C)CO)C[C@H](C)[C@H](CN(C)CC2CCCCC2)O3)cc1	none (no result: PD-1 reversal, Shh pathway inh)
Cn1c(SCC(=O)Nc2ccc(Cl)cc2Cl)nc2ccccc2c1=O	none (no result: Shh pathway inh)
O=C1C(=O)C(C2CCC(c3ccc(Cl)cc3)CC2)C(=O)c2ccccc21 (configuration not stated)	none
COc1ccc(S(=O)(=O)Nc2cccc3c2O[C@@H](CN(C)C(=O)Nc2ccc(F)cc2)[C@@H](C)CN([C@H](C)CO)C3=O)cc1	NOMO-1 viab 110.6
CC(C)C[C@@H](NC(=O)OCC1c2ccccc2-c2ccccc21)C(=O)O	none (no result: PD-1 reversal)
C[C@H](CO)N1C[C@H](C)[C@@H](CN(C)Cc2ccc(C(=O)Nc3ccccc3N)cc2)Oc2c(NC(=O)c3ccncc3)cccc2C1=O	none (no result: Shh pathway inh)
CSC1=N/C(=C\c2ccccc2C)C(=O)S1	none
CC(C)C(=O)Nc1cccc(-c2nc3ccccc3c(=O)o2)c1	none
CCN(CC)C(=O)C(c1ccccc1)c1ccccc1	none
COc1ccc(S(=O)(=O)Nc2ccc3c(c2)CC(=O)N([C@@H](C)CO)C[C@@H](C)[C@@H](CN(C)Cc2ccc(C(F)(F)F)cc2)O3)cc1	NOMO-1 viab 95
CC(=O)OC[C@H]1O[C@@H](Oc2ccccc2COC(=O)C2(O)C=CCCC2=O)[C@H](OC(C)=O)[C@@H](O)[C@@H]1O (some centres not stated)	none
Cc1ccnc(SCC(=O)Nc2sc3c(c2C(=O)Nc2ccccc2)CCCC3)n1	none (no result: PD-1 reversal, Shh pathway inh)
C[C@@H]1CN([C@@H](C)CO)C(=O)Cc2cc(NS(=O)(=O)c3ccc(F)cc3)ccc2O[C@@H]1CN(C)CC1CCCCC1	NOMO-1 viab inconclusive
CCN(CC(=O)O)S(=O)(=O)c1ccc(C)cc1	none (no result: Shh pathway inh)
O=C(CSc1ccc(Cl)cc1)Nc1cscc1S(=O)(=O)c1ccc(Cl)cc1	none (no result: Shh pathway inh)
C[C@@H]1CN([C@@H](C)CO)C(=O)c2cccc(NC(=O)NC3CCCCC3)c2O[C@@H]1CN(C)Cc1ccc(C(=O)Nc2ccccc2N)cc1	NOMO-1 viab 128.8 (no result: Shh pathway inh)
C[C@H]1CN([C@@H](C)CO)C(=O)Cc2cc(NS(=O)(=O)c3ccc(Cl)cc3)ccc2O[C@H]1CN(C)CC1CCCCC1	NOMO-1 viab 135
O=C(CSc1nccc(=O)[nH]1)N1CCc2ccccc21	none (no result: Shh pathway inh)
COc1c(-c2ccccc2)oc2c(CC=C(C)C)c3c(c(OC)c2c1=O)C=CC(C)(C)O3	none (no result: PD-1 reversal)
COc1ccccc1OCc1nc(-c2ccccc2)cs1	none
CC(=O)OCC1OC(n2ccc(=O)[nH]c2=O)C(OC(C)=O)C1OC(C)=O (configuration not stated)	none
CC(=O)O[C@]1(C(C)=O)CC[C@H]2[C@@H]3C=C(Cl)C4=CC(=O)C5CC5[C@]4(C)[C@H]3CC[C@@]21C (some centres not stated)	none (no result: PD-1 reversal)
C=C(C(=O)O[C@H]1C/C(C)=C\CC/C(CO)=C\[C@H]2OC(=O)C(=C)[C@H]12)C(O)CO (some centres not stated)	none
C[C@H]1O[C@@H](O[C@H]2[C@@H](O)C[C@H](O[C@H]3[C@@H](O)C[C@H](O[C@H]4CC[C@@]5(C)[C@H](CC[C@@H]6[C@@H]5C[C@@H](O)[C@]5(C)[C@@H](C7=CC(=O)OC7)CC[C@]65O)C4)O[C@@H]3C)O[C@@H]2C)C[C@H](O)[C@@H]1O	NOMO-1 viab 119.6 (no result: PD-1 reversal)
COc1ccc(S(=O)(=O)Nc2ccc3c(c2)CC(=O)N([C@H](C)CO)C[C@@H](C)[C@H](CN(C)Cc2ccc(C(F)(F)F)cc2)O3)cc1	NOMO-1 viab inconclusive
C[C@@H]1CN([C@H](C)CO)C(=O)Cc2cc(NS(C)(=O)=O)ccc2O[C@@H]1CN(C)Cc1ccc(C(F)(F)F)cc1	none
C[C@H]1CN([C@@H](C)CO)C(=O)c2cccc(NC(=O)Nc3ccc(C(F)(F)F)cc3)c2O[C@@H]1CN(C)C(=O)Nc1ccc(C(F)(F)F)cc1	NOMO-1 viab 88.2
C[C@@H]1CN([C@@H](C)CO)C(=O)c2cc(NC(=O)CCC(F)(F)F)ccc2O[C@@H]1CN(C)Cc1ccc(-c2ccccc2)cc1	none (no result: Shh pathway inh)
CCc1ccccc1NC(=O)CCCN1C(=O)c2ccccc2C1=O	none (no result: PD-1 reversal, Shh pathway inh)
CC(=O)c1c(C)nn(CC(O)COc2ccc(C(=O)c3ccc(Cl)cc3)cc2)c1C (configuration not stated)	none (no result: PD-1 reversal, Shh pathway inh)
COc1cc(C(=O)NC(=S)Nc2cccc(-c3nc4ncccc4o3)c2C)cc(OC)c1OC	none (no result: Shh pathway inh)
Cc1ccc(C)c(N(CC(=O)Nc2ccc(I)cc2)S(C)(=O)=O)c1	none (no result: Shh pathway inh)
O=C(O)[C@H]1O[C@@H](Oc2cc(O)c3c(=O)c(-c4ccc(O)cc4)coc3c2)[C@H](O)[C@@H](O)[C@@H]1O	NOMO-1 viab 108
C[C@H]1CN([C@@H](C)CO)C(=O)c2cc(NC(=O)Nc3ccccc3)ccc2O[C@H]1CN(C)Cc1ccncc1	NOMO-1 viab 98
O=C(COc1ccc(S(=O)(=O)N2CCOCC2)cc1)Nc1ccc2c(c1)OCCO2	none (no result: Shh pathway inh)
C[C@@H]1CCCCO[C@H](CN(C)Cc2ccccc2)[C@@H](C)CN([C@H](C)CO)C(=O)c2cc(NC(=O)Nc3ccc(C(F)(F)F)cc3)ccc2O1	NOMO-1 viab 104 (no result: PD-1 reversal, Shh pathway inh)
C[C@H](CO)N1C[C@H](C)[C@H](CN(C)CC2CC2)Oc2c(NC(=O)CCCCCC(=O)Nc3ccccc3N)cccc2C1=O	none (no result: Shh pathway inh)
C[C@@H]1CN([C@H](C)CO)C(=O)c2cccc(N(C)C)c2O[C@H]1CN(C)Cc1ccc(-c2ccccc2)cc1	NOMO-1 viab 86.5
Nc1c2ccccc2nc2ccccc12	NOMO-1 viab 107 (no result: PD-1 reversal)
NC(N)=Nc1nc(-c2ccc(-c3ccccc3)cc2)cs1	NOMO-1 viab 115
CC(C)C[C@@H](/C=C/S(C)(=O)=O)NC(=O)[C@H](CC(C)C)NC(=O)[C@H](CC(C)C)NC(=O)OCc1ccccc1	NOMO-1 viab 98
CC(C)c1ccc(C2C(C#N)=C(N)C(C#N)(C#N)C3=CCN(C)CC32)cc1 (configuration not stated)	NOMO-1 viab 105, Shh pathway inh 74
CCOc1ccc(C)cc1S(=O)(=O)n1nnc2ccccc21	none (no result: PD-1 reversal, Shh pathway inh)
C[C@@H]1CCCCO[C@H](CN(C)Cc2ccc(C(F)(F)F)cc2)[C@@H](C)CN([C@H](C)CO)C(=O)c2cc(NC(=O)NC3CCCCC3)ccc2O1	NOMO-1 viab 94
COc1cc(-c2nnc(SCC(=O)c3ccco3)n2C)cc(OC)c1OC	none
C[C@H]1CN([C@@H](C)CO)C(=O)Cc2cc(NS(=O)(=O)c3ccc(Cl)cc3)ccc2O[C@@H]1CN(C)CC1CCCCC1	NOMO-1 viab 120 (no result: PD-1 reversal)
O=C(/C=C/c1ccc(O)cc1)OC[C@H]1O[C@@H](Oc2cc(O)c3c(c2)OC(c2ccc(O)cc2)CC3=O)[C@H](O)[C@@H](OC(=O)/C=C/c2ccc(O)cc2)[C@@H]1O (some centres not stated)	NOMO-1 viab 120
COc1ccc(OC)c(C2N=C(Nc3nc4ccccc4s3)NC3=C2C(=O)CC(C)(C)C3)c1 (configuration not stated)	NOMO-1 viab 115 (no result: PD-1 reversal, Shh pathway inh)
CC(C)CC(NS(=O)(=O)c1cccc2nsnc12)C(=O)O (configuration not stated)	none (no result: PD-1 reversal, Shh pathway inh)
COc1ccc(CN(C)C[C@@H]2Oc3ccc(NS(=O)(=O)c4ccc(F)cc4)cc3CC(=O)N([C@@H](C)CO)C[C@@H]2C)cc1	none (no result: PD-1 reversal)
COc1ccc(CN(C)C[C@H]2OCCCC[C@@H](C)Oc3ccc(NC(=O)Nc4ccc(C(F)(F)F)cc4)cc3C(=O)N([C@H](C)CO)C[C@@H]2C)cc1	NOMO-1 viab 85, Shh pathway inh inconclusive (no result: PD-1 reversal)
CCc1ccc(NC(=O)CSc2nc3ccccc3[nH]2)cc1	none (no result: PD-1 reversal, Shh pathway inh)
COc1ccccc1NC(=O)CSc1nc2ccccc2o1	none (no result: Shh pathway inh)
C[C@H]1CN([C@@H](C)CO)C(=O)Cc2cc(NC(=O)Nc3ccc(C(F)(F)F)cc3)ccc2O[C@@H]1CN(C)S(=O)(=O)c1cn(C)cn1	none
COc1cc(CNC23CC4CC(CC(C4)C2)C3)ccc1OCC(N)=O	none (no result: Shh pathway inh)
COc1ccc(-c2cc(C(F)F)n3ncc(C(=O)N(C)Cc4cnn(C)c4C)c3n2)cc1	none (no result: PD-1 reversal, Shh pathway inh)
C[C@@H]1CCCCO[C@H](CN(C)Cc2ccc(C(F)(F)F)cc2)[C@@H](C)CN([C@H](C)CO)C(=O)c2cc(NC(=O)Nc3ccc(F)cc3)ccc2O1	NOMO-1 viab 100 (no result: Shh pathway inh)
